This note sets out measurements from PubChem BioAssay.

A number with no mark means an inactive call. Activity calls are given as the source filed them. Cut-off read from the data, not from the text of the source: active = fold change permeability below about 0.7 or above about 1.3; inactive = in between.

The assay is described as follows: modulators of brain endothelial barrier permeability, primary screen, cell-based, FITC-avidin fluorescence, HTS (AID 1963498). Note: test concentration not given here. As to conditions: actives lie on both sides.
Regarding `CC12CC3CC(C)(C1)CC(N)(C3)C2`, the fold change permeability was 0.8. For `NC(=Nc1ccccc1)NC(=O)c1nc(Cl)c(N)nc1N`, the fold change permeability was 1.2. Take `OC1(c2ccc(Cl)cc2)CCN(Cc2c[nH]c3ccccc23)CC1`: the fold change permeability is 1.4 (active). With `O=C(CCCCCN1CCN(c2ccccc2-c2ccccc2)CC1)NC1CCCc2ccccc21` (centres undefined), the fold change permeability is 1.1. `CC(=O)N[C@@H](CS)C(=O)O`: the fold change permeability is 1.1. The figure for `CCOC(=O)C1=C[C@]2(CC)CCCN3CCc4c(n1c1ccccc41)[C@@H]32` is 1.8 (active); for `CC1(C)CO[C@@H](CC(=O)O)CN1` it is 1.2; for `OC[C@H]1NC[C@H](O)[C@@H](O)[C@@H]1O` it is 1.1.

As for `O=C(O)c1ccccc1Nc1ccccc1`, the fold change permeability was 1.

Consider `CC(/C=C1\SC(=S)N(CC(=O)O)C1=O)=C\c1ccccc1`, for which the fold change permeability is 1. As to `O=C(O)C1(C(=O)O)CCC1.[NH2-].[NH2-].[Pt+2]`, the fold change permeability was 0.8. `C=C(Cc1ccccc1Cl)C(=O)OCC`: the fold change permeability was 1.

Consider `CC(C)(Sc1ccc(CCN(CCCCC2CCCCC2)C(=O)NC2CCCCC2)cc1)C(=O)O`, for which the fold change permeability was 1.

As for `C[N+](C)(C)CCCCCC[N+](C)(C)C`, the fold change permeability is 1. With `CCCCCCCCCCCCCCCCCCc1ccc(C(=O)/C=C/C(=O)O)cc1`, the fold change permeability was 1.2. As to `CCN(CC)CCOC(=O)c1cc(Cl)c(N)cc1OC`, the fold change permeability is 1.1. Regarding `O=c1c(O)c(-c2cc(O)c(O)c(O)c2)oc2cc(O)cc(O)c12`, the fold change permeability is 0.7 (active).

Regarding `CNCCC=C1c2ccccc2CCc2ccccc21`, the fold change permeability was 1. For `N=S(=O)(O)Cc1noc2ccccc12`, the fold change permeability is 1.9 (active). `COc1ccc2c(c1)CC[C@@H]1[C@@H]2CC[C@]2(C)[C@@H](NCCCCCCN3C(=O)CCC3=O)CC[C@@H]12`: the fold change permeability was 2.2 (active). As to `CN1CCC[C@@H]1CCO[C@](C)(c1ccccc1)c1ccc(Cl)cc1`, the fold change permeability is 1.1. As to `CS(=O)(=O)Nc1ccc([N+](=O)[O-])cc1Oc1ccccc1`, the fold change permeability is 0.8. Take `C[C@H](CS)C(=O)N1CCC[C@H]1C(=O)O`: the fold change permeability is 1. As to `CCc1c(C)[nH]c2c1C(=O)C(CN1CCOCC1)CC2` (centres undefined), the fold change permeability is 1.

`CC(C)(C)NCC(O)c1ccc(O)c(CO)c1` (centres undefined): the fold change permeability was 0.9. Consider `CC(=O)O[C@H]1CC[C@@]2(C)C(=CC[C@@H]3[C@@H]2CC[C@]2(C)C(c4cccnc4)=CC[C@@H]32)C1`, for which the fold change permeability was 1.8 (active). Then `CC(=O)N[C@H](C(=O)O)C(C)(C)SN=O`, with 0.9. As for `NOCC(=O)O`, the fold change permeability is 0.9.

Take `Cc1ccc(-n2sc(=O)n(Cc3ccc(F)cc3)c2=O)cc1`: the fold change permeability was 1.1. With `COc1cc(C(=O)OCCCN2CCCN(CCCOC(=O)c3cc(OC)c(OC)c(OC)c3)CC2)cc(OC)c1OC`, the fold change permeability was 1.5 (active).

In the case of `CCCC[C@@]1(C2CCCC2)Cc2cc(OCC(=O)O)c(Cl)c(Cl)c2C1=O`, the fold change permeability was 1.6 (active). Consider `C[C@H](N[C@@H](CCc1ccccc1)C(=O)O)C(=O)N1CCC[C@H]1C(=O)O`, for which the fold change permeability was 0.6 (active). `C[n+]1cc2c3c(ccc2c2ccc4cc5c(cc4c21)OCO5)OCO3`: the fold change permeability was 2.1 (active). Take `COc1cc2ncnc(-n3nc(-c4ccccn4)nc3N)c2cc1OC`: the fold change permeability was 2 (active). Then `CC1(C)CCC=[N+]1[O-]`, with 0.9; and `[Li+]`, with 1. The figure for `N#Cc1c2nc3ccccc3nc2n2ccc(NC(=O)c3cccs3)cc12` is 1.2; for `NS(=O)(=O)c1cc2c(cc1Cl)NC(C1CC3C=CC1C3)NS2(=O)=O` (centres undefined) it is 1.3 (active).

Turning to `O=C(Nc1ccc(-n2nc(C(F)(F)F)cc2C(F)(F)F)cc1)c1ccncc1F`, the fold change permeability was 1.2.
